DT40 TDP1 no CPT – qHTS for Inhibitors of human tyrosyl-DNA phosphodiesterase 1 (TDP1): qHTS in cells in absence of CPT. DT40 Tdp1-/- hTDP1 cells, no CPT, ATP luminescence, 48 h. Potency, µM (top dose mostly 46.2 µM), without a hit: at the highest dose activity change, negative = growth inhibition, actives largely listed as inhibitors. 420,000 compounds, 15% hits; further: nearly all actives have a fitted effect of over 55% in size
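No-CPT arm: Tdp1-/-;hTDP1 DT40 cells (400/well) plus compounds, incubated ≥48 hr at 37 °C. Readout CellTiter-Glo luminescence.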
ALOX12 inh – ALOX12 (human) lipoxygenase inhibition | P18054 | purified 12hLO, xylenol orange hydroperoxide absorbance | Potency, µM (titrated, usually from 108 µM), without a hit: at the highest dose activity change, negative = inhibition, hits mostly inhibitors | 580,000 compounds, 1.1% hits
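Hydroperoxide product was detected by ferrous iron/xylenol orange as the 573 to 405 nm absorbance ratio. Arachidonic acid at 40 uM (final) was turned over for 30 min at room temperature by 150 nM human 12hLO, pH 7.0 Hepes buffer, after 15 min compound preincubation.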
ELG1 repair inh – ELG1-dependent DNA repair inhibition; HEK293T ELG1-luciferase reporter, luminescence, 16 h; DNA damage induced by 5-fluorouridine; AID 504467; Potency, µM (highest dose often 46.1 µM), without a hit: top-dose activity change, negative = inhibition, actives largely listed as inhibitors; 330,000 compounds, 2.3% hits; further: nearly all actives have a fitted effect of over 55% in size
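Overnight (16 hr) co-exposure of 2,000 cells/well to 5-fluorouridine and compound at 37 °C preceded detection. Luciferase was quantified via ONE-Glo luminescence; loss of signal denotes inhibition.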
VP16 counter – inhibits Gal4-VP16 luciferase reporter, ROR gamma counter-screen | Drosophila S2 Gal4-VP16 UAS-luciferase, luminescence, 20 h | Potency, µM (series often up to 53.6 µM), for inactives: at the highest dose activity, negative = inhibition, actives largely listed as inhibitors | 310,000 compounds, 3.5% hits;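 further: Gal4-VP16 expression switched on by copper sulfate through the metallothionein promoter; nearly all actives have a fitted effect of over 50% in size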
TDP1 cell CPT – DT40-hTDP1 cell growth loss with CPT | chicken DT40 Tdp1-/-;hTDP1 cells + 20 nM CPT, ATP luminescence, 48 h | Potency, µM (top dose mostly 46.2 µM), inactives show top-dose activity change, negative = growth inhibition, actives largely listed as inhibitors | 420,000 compounds, 12% hits | AID 686979; further: nearly all actives have a fitted effect of over 55% in size
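Chicken DT40 Tdp1-/- cells stably complemented with human TDP1 were seeded at 400 cells/well in medium containing 20 nM camptothecin, exposed to pin-transferred compounds, and grown at 37 °C for at least 48 hr. Viability was read as ATP luminescence.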
RORg inh – ROR gamma (mouse) transcription inhibition; P51450; Potency, µM (series often up to 53.6 µM), for inactives: at the highest dose activity change, negative = inhibition, usual class: inhibitors; 310,000 compounds, 5.4% hits; Drosophila S2 Gal4-RORgamma UAS-luciferase reporter, 20 h; AID 2551; further: nearly all actives have a fitted effect of over 60% in size
Target sequence (P51450 whole entry, looked up, the tested form may be a part): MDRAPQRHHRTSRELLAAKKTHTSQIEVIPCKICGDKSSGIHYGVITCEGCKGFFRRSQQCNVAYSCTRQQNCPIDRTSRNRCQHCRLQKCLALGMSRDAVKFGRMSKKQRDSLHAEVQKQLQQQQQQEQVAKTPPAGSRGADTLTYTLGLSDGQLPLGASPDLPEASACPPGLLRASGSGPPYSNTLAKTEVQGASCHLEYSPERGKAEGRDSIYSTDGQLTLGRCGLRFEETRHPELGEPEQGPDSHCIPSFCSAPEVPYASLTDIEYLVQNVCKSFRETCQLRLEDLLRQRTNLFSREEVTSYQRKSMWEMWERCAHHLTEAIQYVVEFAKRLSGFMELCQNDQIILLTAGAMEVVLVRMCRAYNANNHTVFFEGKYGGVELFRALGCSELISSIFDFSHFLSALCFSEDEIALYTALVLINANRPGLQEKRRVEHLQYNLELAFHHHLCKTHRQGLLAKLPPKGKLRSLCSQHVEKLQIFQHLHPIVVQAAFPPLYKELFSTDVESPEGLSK
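Luminescence from a UAS-regulated Photinus luciferase reporter in stably transfected Drosophila Schneider cells is measured; decreased signal marks ROR gamma inhibition. Fusion expression is induced by 700 uM copper sulfate for 20 hr.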
Numbers without * were called inactive; ? = inconclusive; nt = no result given; ! = not active in a repeat; [ ] = remark or other dose. The list is not random: actives were taken first. Their share in the collection is about 15%. The call rests on the fitted dose curve; in most records, active means well fitted curve in the direction sought with a large enough effect; inconclusive means small, poorly fitted or top-dose-only effect, or another doubt; inactive means no such curve, though single readings can be large; an effect the other way counts as inactive or inconclusive. On the % scale 0 is the no-effect control and ±100 the full control effect; potency means the concentration at half of the fitted maximal effect.

SMILES | DT40 TDP1 no CPT | ALOX12 inh | ELG1 repair inh | VP16 counter | TDP1 cell CPT | RORg inh
O=C(NCc1ccco1)c1cc(S(=O)(=O)N2CCCC2)ccc1Cl | 27% | 452% | -8% | 1% | -25% | -1%
CCCc1nn2c(=O)cc(COC(=O)c3cccc(NC(=O)COc4ccc(F)cc4)c3)nc2s1 | -11% | -11% | nt | nt | 1% | nt
O=C(O)c1cc(F)cc(Br)c1 | nt | -97% | nt | nt | nt | nt
CN1CCN(c2ccccc2NC(=O)c2ccc(N3CCCCC3)c([N+](=O)[O-])c2)CC1 | 12µM* | 18% | ? | -12% | 12µM* | ?
Cc1ccc(C(C)C)c(OCC(=O)Nc2sc3c(c2C#N)CC(C)(C)NC3(C)C)c1 | 21µM* | nt | -22% | ? | ? | ?
Cc1noc([C@@H]2CN(C(=O)Cn3c(=O)oc4ccccc43)C[C@H]2C(N)=O)n1 | nt | 6% | nt | nt | nt | nt
FC(F)(F)c1cccc(NC(=S)Nc2ccc(Cl)c(Cl)c2)c1 | 13µM* | 0% | ? | ? | ? | ?
[O-][n+]1c2ccccc2cc2ccccc21 | 9.2µM* | 3% | -6% | nt | ? | nt
CC(=O)c1ccc(NC(=O)CSc2ccc3nc(-c4ccccc4)cn3n2)cc1 | 26µM* | -25% | nt | nt | ? | nt
O=C1NN=C(C2CC2)C12CCN([S+](=O)([O-])c1cccc(C(F)(F)F)c1)CC2 | nt | -12% | nt | nt | nt | nt
CC1(C)O[C@@H]2[C@H](O1)[C@@H](CO)O[C@H]2n1cnc2c(=O)[nH]cnc21 | -5% | -5% | 14% | nt | 29µM* | nt
COc1ccc(/C=C2\SC(=S)N(CCC(=O)NCCc3ccc(O)cc3)C2=O)cc1 | 16µM* | 19% | 2% | -4% | ? | 10%
COc1ccc(OCC(O)CN(CCO)CC(O)Cn2ccc3ccccc32)cc1 (stereo not drawn) | ? | ? | -8% | -11% | -17% | 11%
COc1ccccc1N1CCN(Cc2nc(-c3cc(OC)c(OC)c(OC)c3)no2)CC1 | 18µM* | 3% | nt | nt | 23µM* | nt
O=C(Cn1ccn2nc3c(c2c1=O)CCCC3)Nc1ccc(C(F)(F)F)cc1 | nt | 39% | nt | nt | nt | nt
c1ccc(Nc2nc(-c3ccccn3)cs2)cc1 | 7.3µM* | 3% | nt | 10µM* | 13µM* | 3.5µM*
Nc1ccc(C=O)cc1 | -10% | nt | nt | nt | -20% | nt
COc1ccc(C(C)NC(=S)NC2CCCC2)cc1OC (stereo not drawn) | -4% | ? | 4% | ? | -14% | ?
O=C1NC2(CCN(CC3CCCCC3)CC2)COc2ccccc21 | nt | 63µM* | nt | nt | nt | nt
Cc1noc([C@H]2CCN(C(=O)COc3ccccc3)C[C@H]2NC(=O)C2CC2)n1 | nt | 46% | nt | nt | nt | nt
Cc1ccc(SC(C)C(=O)Nc2c(C)cc(C)cc2C)cc1 (stereo not drawn) | nt | -38% | nt | nt | nt | nt
O=C(/C=C/c1ccc(Cl)cc1Cl)N1CCN(c2ccc([N+](=O)[O-])c(N3CCOCC3)c2)CC1 | 23µM* | 3% | 0% | ? | ? | 8%
Cc1nc(S/C(=C\c2ccc(OCc3ccccc3Cl)cc2)C(=O)O)n[nH]1 | ? | -27% | ? | ? | ? | 1µM*
COc1cc2ccccc2cc1C(=O)N1CCN(c2nc3c(F)cccc3s2)CC1 | 16µM* | -23% | nt | nt | 21µM* | nt
Cc1nn(CC(=O)N2c3ccccc3NC(=O)C2(C)C)c(C)c1[N+](=O)[O-] | ? | 4% | 8% | -1% | -10% | 23%
SMILES | DT40 TDP1 no CPT | ALOX12 inh | ELG1 repair inh | VP16 counter | TDP1 cell CPT | RORg inh
O=C(CCc1nc(CS(=O)(=O)c2ccc(F)cc2)no1)NCCc1ccccc1Cl | nt | 3% | nt | nt | nt | nt
CC(C)NC(=O)N1CCC[C@@H](O)[C@H](NC(=O)c2ccc(OCCN3CCCC3)cc2)C1 | nt | 13%[176 µM] | nt | nt | nt | nt
CCC1(c2ccc(Cl)cc2)NC(=S)N(c2ccccc2)N1 (stereo not drawn) | ? | 16µM* | ? | ? | ? | ?
CCOc1ccc(NC(=O)c2nsc(Cl)c2Cl)cc1 | -21% | 13% | ? | ? | -25% | -3%
COc1ccccc1N(C)c1cc2c(c3c1ccn3C)C1CCC2O1 (stereo not drawn) | ? | -29% | nt | nt | 23µM* | nt
COCc1cc(CC2(NCc3ccc(OC)cc3)COC2)no1 | nt | 9%[176 µM] | nt | nt | nt | nt
Cc1ccc(-n2c(C)cc(C(=O)CSc3n[nH]c(N)n3)c2C)cc1 | 13µM* | -26% | ? | 5% | ? | ?
CCOC(=O)N1CCN(CC(=O)Nc2ccc([N+](=O)[O-])cc2C(=O)Nc2ccccc2F)CC1 | 9.2µM* | 3% | 7.3µM* | -3% | 21µM* | -7%
C=C(C)COc1cc(C)cc2oc(=O)c(CC(=O)Nc3nc(CC(=O)O)cs3)c(C)c12 | nt | -15% | nt | nt | nt | nt
COc1cccc(-c2cc(C(=O)NCC3CCCO3)c3ccccc3n2)c1 (stereo not drawn) | 18µM* | -14% | ? | -11% | -19% | 5%
CN(C)c1ccc(/C=N/NC(=O)C2COc3ccccc3O2)o1 (stereo not drawn) | -14% | -13% | -8% | ? | ? | ?
COCCNC(=S)N(CCc1c(C)[nH]c2ccc(C)cc12)Cc1ccco1 | ? | 67% | ? | -10% | ? | 11µM*
CCOC(=O)c1cnc(N2CCN(c3ccccc3)CC2)c2ccccc12 | nt | -3% | nt | nt | nt | nt
O=C(NCCSC1CCCC1)c1cccs1 | nt | 19% | nt | nt | nt | nt
COC[C@H]1C[C@@H](NC(=O)c2cncnc2)[C@H](O)[C@@H]1O | nt | 65%[176 µM] | nt | nt | nt | nt
NS(=O)(=O)c1ccc(NCc2c(F)cccc2Cl)cc1 | ? | 0% | -12% | 6% | -21% | ?
CC(C)(C)[C@@H]1COC(=O)[C@@H](Cc2ccc(F)cc2)CC/C=C\C[C@@H](CC(=O)N(CCO)Cc2ccccc2)C(=O)N1 | ? | 9% | ? | nt | 23µM* | nt

Source: PubChem
